Rhodamine autofl: rhodamine region autofluorescence; Rhodamine-region fluorescence, 547/598 nm, Tris buffer; stronger effect = higher value; max dye-equivalent concentration, M; hit rate 0.05% among 59,000; AID 594; in the data active = max dye-equivalent concentration above about 11 nM; inconclusive = between about 1.1 nM and that limit
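Intensities are converted to rhodamine-equivalent concentration using a six-point rhodamine standard on each plate. Compounds sit 15 min at room temperature in 100 mM Tris buffer, pH 8.0; read uses the 547/598 nm excitation/emission pair.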
TexasRed autofl: compound fluoresces in the Texas Red spectral region; max dye-equivalent concentration, M; hit rate 0.06% among 59,000; Compound fluorescence, Texas Red channel, 547/618 nm; stronger effect = higher value; AID 587; in the data active = max dye-equivalent concentration above about 10 nM; inconclusive = between about 1.1 nM and that limit
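Spectral interference profiling: each compound concentration's relative fluorescence, read with a 547 nm excitation and 618 nm emission filter pair, was normalized to a per-plate Texas Red standard curve.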
Fluorescein autfl: compound autofluorescence in fluorescein spectral region; Compound autofluorescence, 480/540 nm, fluorescein-equivalent; stronger effect = higher value; max fluorescein-equivalent concentration, M; hit rate 0.91% among 59,000; in the data active = max fluorescein-equivalent concentration above about 10 nM; inconclusive = between about 1.1 nM and that limit
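Values reflect compound autofluorescence, normalized to fluorescein on the same plate and reported at each tested concentration. Conditions: 100 mM Tris pH 8.0, room temperature, 15 min, excitation 480 nm, emission 540 nm.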
Resorufin autofl: compounds fluorescent in resorufin spectral region | Compound fluorescence, resorufin region 547/598 nm, buffer; stronger effect = higher value | max dye-equivalent concentration, M | hit rate 0.04% among 59,000
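Read-out: intrinsic compound fluorescence at ex 547/em 598 nm after 15 min at RT in pH 8.0 Tris (100 mM). Values expressed as resorufin-equivalent concentration from per-plate standard series.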
A488 autofl: compound fluoresces in the A488 spectral region; hit rate 0.1% among 59,000; AID 591; max dye equivalency, M; compound autofluorescence, A488 spectral region, dye equivalency; Compound Type: qHTS ECL - MLSMR
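Intrinsic compound fluorescence is measured in 100 mM Tris buffer at pH 8.0 following 15 min incubation at room temperature. Intensities at 480 nm excitation/540 nm emission are calibrated to an on-plate A488 concentration series, giving dye-equivalent concentrations.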
A647 fluor: compound autofluorescence in A647 spectral region; max dye-equivalent concentration, M; Compound fluorescence, A647 channel (570/671 nm), Tris buffer; AID 592; 59,000 tested, under 10 active;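 note: values scaled relative to a standard on each plate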
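Each compound's intrinsic fluorescence at 570 nm excitation and 671 nm emission is measured across its concentration series in 100 mM Tris, pH 8.0, after 15 min at room temperature, and reported relative to an A647 curve.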
An asterisk follows results filed as active; i = inactive; ? = inconclusive. Only some compounds are listed: those with a hit (about 0.9% of all), similar ones and a draw of the others. Unless noted, the rule behind the calls is not given here.

SMILES	Rhodamine autofl	TexasRed autofl	Fluorescein autfl	Resorufin autofl	A488 autofl	A647 fluor
CC(=O)[C@H]1[C@@H]2C(=O)N(c3cccc(Cl)c3)C(=O)[C@@H]2[C@H]2c3ccccc3C=CN21	i	i	1.8e-08M*	i	i	1e-09
Fc1ccccc1N1CCN(c2nc3ccccc3n3nnnc23)CC1	i	i	1.6e-08M*	i	i	3.1e-08
CCOC(=O)CNC(=O)c1cc(-c2ccc3c(c2)OCCO3)oc1C	i	i	4.5e-08M*	i	?	5.5e-09
CCCn1c(=N)c(C(=O)NCc2ccc3c(c2)OCO3)cc2c(=O)n3cccc(C)c3nc21	i	i	1.4e-08M*	i	i	2.6e-09
CCNc1cccc2c1C(=O)N(C)C2=O	i	i	2.7e-07M*	i	1.3e-08M*	5.1e-08
COc1ccc(Oc2ncc3nc(-c4ccc(F)cc4)c(=O)n(C4CC4)c3n2)cc1	i	i	?	i	i	1.8e-08
COc1cccc(-n2nnnc2SCC(=O)N2CCCc3ccccc32)c1	i	i	i	i	i	8.8e-09
CCc1cc2c(=O)c(-c3ccc4c(c3)OCCO4)coc2cc1OC(=O)c1ccco1	i	i	i	i	i	1e-09
Cc1cc(C)n(C(=O)COc2c(C)cccc2C)n1	i	i	?	i	i	3.9e-08
N#Cc1cccc(NC(=O)N2CCC3(CC2)CCN(C(=O)c2csnn2)CC3)c1	i	i	i	i	i	1.9e-08
CCN(CC)c1ccc2cc(-c3nnc(-c4ccncc4)o3)c(=O)oc2c1	i	i	1e-06M*	i	4.8e-08M*	1.2e-08
CN(C)c1ccc(/C=C/C(O)=C2/C(=O)N(C)C3(C)CC2c2ccccc2O3)cc1 (stereo not given)	i	i	1.6e-08M*	i	i	1e-09
COc1cc(Cn2c(N)c(C#N)c3nc4ccccc4nc32)cc(OC)c1	i	i	?	i	i	4.5e-08
COC(=O)C(C#N)c1nc2ccccc2nc1N1CCCC1 (stereo not given)	i	i	i	i	i	1e-09
COc1ccccc1NC(=O)CC1Nc2ccccc2NC1=O (stereo not given)	i	i	i	i	i	4.7e-09
O=C(NCc1ccc2c(c1)OCO2)C1CCN(S(=O)(=O)c2ccc(Br)s2)CC1	i	i	?	i	i	3.2e-08
COCCNC(=O)C(C#N)c1nc2ccccc2nc1N1CCCCCC1 (stereo not given)	i	i	?	i	i	2.7e-08
O=C(NC1(C(F)(F)F)Oc2ccccc2O1)N1CCCC1	i	i	i	i	i	1e-09
CC1C2C(c3ccccc3)N(C)C(=O)N(C)C2N(C)C(=O)N1C (stereo not given)	i	i	1.5e-08M*	i	i	2.5e-09
CCn1cc(C(=O)NCc2ccccn2)c(=O)c2cc(S(=O)(=O)N3CCCCC3)ccc21	?	?	1.7e-08M*	?	i	3.6e-08
CC(=O)C1=C(C)N=c2s/c(=C/c3ccc4c(c3)OCO4)c(=O)n2C1c1ccc(N(C)C)cc1 (stereo not given)	i	i	i	i	i	2.5e-09
CN1CCc2c(sc3c2C(=O)NC(c2ccccn2)N3)C1 (stereo not given)	?	1.2e-08M*	5.6e-08M*	?	?	4.8e-08
COc1ccc(C2C=C(c3ccc(Cl)cc3)Nc3nc(NC(C)=O)nn32)cc1 (stereo not given)	i	i	2.8e-08M*	i	i	3.5e-09
O=C(CC1C(=O)NCCN1C(=O)c1ccc(F)cc1)OCc1ccccc1 (stereo not given)	i	?	?	i	i	4.2e-08
COc1ccc(-c2c3c(=O)n(C)c(=O)n(C)c3c3nnc4ccccc4n23)cc1	i	i	1.4e-08M*	i	i	1e-09
SMILES	Rhodamine autofl	TexasRed autofl	Fluorescein autfl	Resorufin autofl	A488 autofl	A647 fluor
CCOC(=O)C(CC)Sc1nc(-c2ccc(OC)cc2)nc2c1c(=O)n(C)c(=O)n2C (stereo not given)	i	i	i	i	i	1e-09
CCOC(=O)C1CCCN(c2nc3ccccc3nc2C(C#N)C(=O)OCC)C1 (stereo not given)	i	i	1.1e-08M*	i	i	3e-09
CC1CCN(c2nc3ccccc3nc2C(C#N)C(=O)NC2CCCCC2)CC1 (stereo not given)	i	i	1.4e-08M*	i	i	1.9e-09
N[C@@H](Cc1[nH]nc2ccccc12)C(=O)O	i	i	1.1e-08M*	i	i	2.3e-09
CC(=O)Nc1c2c3c(cccc3n(C)c1=O)C(=O)c1ccccc1-2	i	i	1.7e-08M*	i	?	1e-09
COc1cccc2c1C(=O)c1c(O)c3c(c(O)c1C2=O)C[C@@](O)(C(=O)CO)C[C@@H]3O[C@H]1C[C@H](N)[C@H](O)[C@H](C)O1	8.7e-08M*	8.3e-08M*	2.9e-07M*	7.6e-08M*	1.3e-08M*	4.6e-09
CCn1c2ccccc2c2nnc(SCc3cc(=O)n4ccsc4n3)nc21	i	i	?	i	i	1.1e-08
CCOc1ccccc1-n1c(SCC(N)=O)nnc1-c1cccnc1	i	i	i	i	i	5e-09
CC(CS(=O)(=O)c1cccc2cccnc12)N1CCCCC1 (stereo not given)	i	i	1.6e-08M*	i	i	4.8e-08
CCCCCCc1cc2cc(-c3nnc(-c4ccccc4O)o3)c(=O)oc2cc1O	i	i	2.6e-08M*	i	i	4.3e-08
C=CCn1c(CCC(=O)O)ccc1-c1ccccc1	i	i	?	i	i	2.2e-09
CCOC(=O)c1c(C)oc2ccc(O)c(CN(C)C)c12	i	i	?	i	i	1.7e-08
CCCc1cc(=O)[nH]c(SCC(=O)N(Cc2ccccc2)C(C)C)n1	i	i	i	i	i	1.4e-09
Nc1nnc(CSc2ccc(Cl)cc2)s1	i	i	i	i	i	2e-09
O=C(O)c1cc(O)c2c(c1)C(=O)c1cccc(O)c1C2=O	i	i	8.6e-08M*	i	?	2.3e-08
Cc1ccc2[nH]c3c(c2c1)CN(C(=O)CN1CC(C)OC(C)C1)CC3 (stereo not given)	i	i	1.1e-08M*	i	i	8.9e-08
Cc1noc(C)c1S(=O)(=O)N1CCC(Cc2ccccc2)CC1	i	i	i	i	i	2.2e-09
COc1ccc(C(=O)N2CCC3(CC2)CN(C(=O)Nc2ccccc2)C3)cc1	i	i	?	i	i	1.1e-08
COc1ncc2nc(-c3cn(C)c4ccccc34)c(=O)n(-c3ccccc3)c2n1	i	i	1.5e-08M*	i	i	6.3e-09
O=Nc1c(-c2c(O)[nH]c3ccccc23)[nH]c2ccccc12	i	i	?	i	i	5e-08
